# Assay results reported in PubChem BioAssay (Tox21).
# Values joined by “and” are separate entries in the source; they are usually repeats but may differ in a detail not shown here. Identical values can stand only once. Records with an inconclusive call do not appear. A call without a number means that no potency is given here. Some compounds were tested as several samples or in several runs, with calls that do not always agree. Active and inactive are the calls of the source. Unless noted, calls follow the shape of the dose curve; as a rule, active = well fitted curve in the direction sought with a large enough effect in the repeat runs; inconclusive = weak or mixed curves; inactive = no such curve, though single readings can be large; an effect the other way counts as inactive or inconclusive.
# How the values were obtained:
# [1] = biological target: Estrogen receptor (Homo sapiens) (UniProt P03372); assay: qHTS assay to identify small molecule antagonists of the estrogen receptor alpha (ER-alpha) signaling pathway using the BG1 cell line in the presence of 0.1 nM 17-beta-estradiol (AID 1259244); also: nearly all actives have a fitted effect of over 50% in size; also: potency is read from the fitted curve at half-maximal effect
# Sequence of Estrogen receptor (Homo sapiens) (P03372 whole entry, looked up): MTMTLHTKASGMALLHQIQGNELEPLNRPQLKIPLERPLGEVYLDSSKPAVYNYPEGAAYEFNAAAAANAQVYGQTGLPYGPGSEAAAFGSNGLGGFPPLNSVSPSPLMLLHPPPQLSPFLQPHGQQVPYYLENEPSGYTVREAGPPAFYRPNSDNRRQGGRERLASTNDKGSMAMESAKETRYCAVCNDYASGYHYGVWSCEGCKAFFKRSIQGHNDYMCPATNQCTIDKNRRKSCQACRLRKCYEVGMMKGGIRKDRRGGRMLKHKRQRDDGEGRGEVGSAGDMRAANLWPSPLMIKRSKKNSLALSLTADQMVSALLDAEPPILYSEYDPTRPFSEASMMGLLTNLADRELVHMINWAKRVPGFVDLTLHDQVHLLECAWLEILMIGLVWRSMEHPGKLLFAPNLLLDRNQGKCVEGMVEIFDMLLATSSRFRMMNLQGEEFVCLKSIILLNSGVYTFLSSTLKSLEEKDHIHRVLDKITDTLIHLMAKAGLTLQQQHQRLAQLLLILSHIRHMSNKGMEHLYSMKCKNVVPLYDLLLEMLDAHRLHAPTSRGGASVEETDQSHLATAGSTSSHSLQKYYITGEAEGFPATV
# Procedure, shortened: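 VM7Luc4E2 cells (endogenous full-length ER-alpha, stable 4xERE-luciferase) were grown 5 days in phenol red-free medium with charcoal-stripped FBS, then exposed 22 h at 37C to compounds plus 0.1 nM (final) 17beta-estradiol; ONE-Glo luminescence read-out.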
# [2] = qHTS assay to identify small molecule phospholipidosis (PLD) inducers (AID 1259344; active = well fitted curve in the direction sought with a large enough effect; an effect the other way counts as inactive or inconclusive)
# Procedure, shortened: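 Phospholipidosis is scored by imaging LipidTOX-stained pits in HepG2 cells exposed to compound for 24 h at 37 C; pit counts and integrated intensities per well and per cell serve as outputs.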
# [3] = qHTS assay to identify small molecule HDAC inhibitors (AID 1259364); also: nearly all actives have a fitted effect of over 45% in size; also: potency is read from the fitted curve at half-maximal effect
# Procedure, shortened: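 Wild-type HCT-116 cells were plated overnight, exposed to compounds for 2 h at 37 °C, then given HDAC-Glo class I/II luminogenic reagent for 30 min at room temperature before luminescence was read.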
# [4] = qHTS assay to identify small molecule HDAC inhibitors - cell viability counter screen (AID 1259365); also: series mostly up to about 92 µM; nearly all actives have a fitted effect of over 50% in size
# Procedure, shortened: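 Following a 2hr exposure of overnight-plated wild-type HCT-116 cells to DMSO-delivered compounds, CellTiter-Glo was added and luminescence recorded after 30min at room temperature.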
# [5] = qHTS assay to identify small molecule agonists of the sonic hedgehog signaling (Shh) pathway - cell viability counter screen (AID 1259366); also: nearly all actives have a fitted effect of over 50% in size; also: potency is read from the fitted curve at half-maximal effect
# Procedure, shortened: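 After a 4hr attachment at 37C, NIH/3T3 cells bearing an integrated Gli1-driven luciferase reporter were dosed with compounds. Treatment lasted 24hr, with the final hour including CellTiter-Fluor for a fluorescence viability measurement.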
# [6] = qHTS assay to identify small molecule antagonists of the sonic hedgehog signaling (Shh) pathway - cell viability counter screen (AID 1259367); also: nearly all actives have a fitted effect of over 55% in size; also: potency is read from the fitted curve at half-maximal effect
# Procedure, shortened: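 Cells: 3T3 Gli1-Luc, 2,000/well, 4 hr pre-incubation. Compounds in DMSO, then conditioned medium. Incubation 24 hr, 37C, 5% CO2. CellTiter-Fluor at 23 hr, 1 hr, fluorescence.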
# [7] = qHTS assay to identify small molecule agonists of the sonic hedgehog signaling (Shh) pathway (AID 1259368; calls by dose curve; also: series mostly up to about 92 µM; nearly all actives have a fitted effect of over 15% in size)
# Procedure, shortened: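 NIH/3T3-derived 3T3Gli1-Luc cells carrying a stably integrated Gli1 response element–firefly luciferase reporter were plated, left 4 hr at 37 C, then given compounds in DMSO for 24 hr. Luminescence was read 30 min after adding luciferase reagent.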
# [8] = qHTS assay to identify small molecule antagonists of the sonic hedgehog signaling (Shh) pathway (AID 1259369; calls by dose curve; also: nearly all actives have a fitted effect of over 45% in size; also: potency is read from the fitted curve at half-maximal effect)
# Procedure, shortened: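 NIH/3T3-derived 3T3Gli1-Luc cells with stably integrated Gli1-Luc reporter were preincubated 4hr at 37 C, then given compounds in DMSO plus Shh conditioned medium and incubated 24hr. Firefly luciferase luminescence read after 30min reagent at room temperature.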
# [9] = biological target: Estrogen receptor beta (Homo sapiens) (UniProt Q92731); assay: qHTS assay to identify small molecule agonists of the estrogen receptor beta (ER-beta) signaling pathway (AID 1259377; active = well fitted activation curve with a large enough effect in the signal ratio in the repeat runs, not every such curve was filed as active; the % refers to the signal ratio)
# Sequence of Estrogen receptor beta (Homo sapiens) (Q92731 whole entry, looked up): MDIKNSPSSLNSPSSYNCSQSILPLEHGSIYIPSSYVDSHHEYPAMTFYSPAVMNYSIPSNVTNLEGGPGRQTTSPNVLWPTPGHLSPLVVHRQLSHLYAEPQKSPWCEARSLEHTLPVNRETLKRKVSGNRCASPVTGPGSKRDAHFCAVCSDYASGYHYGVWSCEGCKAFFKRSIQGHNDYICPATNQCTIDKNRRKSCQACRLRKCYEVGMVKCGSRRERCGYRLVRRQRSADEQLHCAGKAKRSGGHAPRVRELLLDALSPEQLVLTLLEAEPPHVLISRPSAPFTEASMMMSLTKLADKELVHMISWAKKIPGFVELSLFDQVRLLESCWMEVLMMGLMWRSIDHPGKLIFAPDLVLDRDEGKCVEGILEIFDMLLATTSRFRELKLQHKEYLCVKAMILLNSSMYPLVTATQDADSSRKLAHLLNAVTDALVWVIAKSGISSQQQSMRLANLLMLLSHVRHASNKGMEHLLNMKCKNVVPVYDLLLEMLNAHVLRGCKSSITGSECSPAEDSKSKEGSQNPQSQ
# Procedure, shortened: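 In HEK293T cells bearing a UAS-beta-lactamase reporter under ER-beta control, DMSO-delivered compounds were incubated for 16 hr at 37C. Activity was detected as fluorescence 2 hours after LiveBLAzer B/G FRET substrate addition.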
# [10] = biological target: Estrogen receptor beta (Homo sapiens) (UniProt Q92731); assay: qHTS assay to identify small molecule antagonists of the estrogen receptor beta (ER-beta) signaling pathway (AID 1259378; active = well fitted inhibition curve with a large enough effect in the signal ratio in the repeat runs, not every such curve was filed as active; the % refers to the signal ratio)
# Procedure, shortened: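 Antagonist mode: compounds added to beta-lactamase reporter HEK293T ER-beta-UAS cells stimulated with E2 (1nM final), 16 hr at 37C. LiveBLAzer B/G FRET substrate, 2 hours room temperature, fluorescence read-out.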
# [11] = qHTS assay to identify small molecule agonists of the androgen receptor (AR) signaling pathway in the presence of an antagonist - cell viability counter screen (AID 1259379);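 also: MDA-kb2 human breast cancer cells carrying an MMTV luciferase reporter; series mostly up to about 92 µM; nearly all actives have a fitted effect of over 25% in size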
# Procedure, shortened: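 MDA-kb2 human breast carcinoma cells (stable MMTV-luciferase, AR/GR responsive) were seeded 3,000 cells/well, pre-incubated 5 hr at 37C without CO2, then given 3.0uM nilutamide and compounds at 15 concentrations for 16 hr. Viability was read by CellTiter-Fluor fluorescence.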
# [12] = qHTS assay to identify small molecule agonists of the estrogen receptor beta (ER-beta) signaling pathway - cell viability counter screen (AID 1259380); also: nearly all actives have a fitted effect of over 30% in size; also: potency is read from the fitted curve at half-maximal effect
# Procedure, shortened: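 ER-beta-UAS-bla HEK293T cells in medium with 2% charcoal-stripped FBS were preincubated 6 hr at 37C, dosed with compound in DMSO for 16 hr, then after the bla read, CellTiter-Glo was added for 30 min at room temperature; luminescence recorded.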
# [13] = biological target: Estrogen receptor (Homo sapiens) (UniProt P03372); assay: qHTS assay to identify small molecule agonists of the estrogen receptor alpha (ER-alpha) signaling pathway in the presence of an antagonist (AID 1259383; calls by dose curve; also: top concentration of the series differs between compounds; nearly all actives have a fitted effect of over 15% in size)
# Procedure, shortened: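 VM7Luc4E2 cells (endogenous full-length ER-alpha, 4×ERE-luciferase) were precultured 5 days in phenol red-free medium with 10% charcoal-stripped FBS, given 10.0nM ICI-182,780 (final), then treated with compounds at 15 concentrations for 22hr at 37C; luminescence read with ONE-Glo.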
# [14] = biological target: Thyrotropin receptor (Homo sapiens) (UniProt P16473); assay: qHTS assay to identify small molecule antagonists of the thyroid stimulating hormone receptor (TSHR) signaling pathway (AID 1259385; calls by dose curve; also: nearly all actives have a fitted effect of over 20% in size)
# Sequence of Thyrotropin receptor (Homo sapiens) (P16473 whole entry, looked up): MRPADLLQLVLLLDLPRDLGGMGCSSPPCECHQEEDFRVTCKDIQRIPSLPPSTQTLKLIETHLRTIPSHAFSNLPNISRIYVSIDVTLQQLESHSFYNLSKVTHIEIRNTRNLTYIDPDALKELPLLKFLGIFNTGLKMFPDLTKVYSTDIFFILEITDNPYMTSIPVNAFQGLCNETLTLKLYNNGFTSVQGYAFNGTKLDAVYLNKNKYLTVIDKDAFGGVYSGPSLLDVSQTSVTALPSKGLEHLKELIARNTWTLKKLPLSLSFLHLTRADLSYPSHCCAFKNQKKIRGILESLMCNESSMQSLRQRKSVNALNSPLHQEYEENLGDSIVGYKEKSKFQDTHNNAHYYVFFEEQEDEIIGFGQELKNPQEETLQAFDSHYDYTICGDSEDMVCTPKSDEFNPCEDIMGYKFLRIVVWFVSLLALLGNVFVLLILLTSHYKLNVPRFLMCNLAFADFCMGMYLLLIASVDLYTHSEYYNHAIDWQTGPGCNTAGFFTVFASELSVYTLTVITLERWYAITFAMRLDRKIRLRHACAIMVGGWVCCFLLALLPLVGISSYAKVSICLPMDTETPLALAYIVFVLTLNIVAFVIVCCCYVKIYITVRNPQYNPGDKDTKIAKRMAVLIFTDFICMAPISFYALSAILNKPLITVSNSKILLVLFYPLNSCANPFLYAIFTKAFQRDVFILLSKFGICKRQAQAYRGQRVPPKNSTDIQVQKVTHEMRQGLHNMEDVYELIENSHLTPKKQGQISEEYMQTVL
# Procedure, shortened: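 Antagonist mode: compound-treated TSHR-expressing HEK293 cells were stimulated with 1.5 ng/mL TSH (final) in presence of Ro20-1724 for 30 min at RT. HTRF cAMP detection after 1 h; each compound tested at 15 concentrations, triplicate.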
# [15] = qHTS assay to identify small molecule agonists of the estrogen receptor alpha (ER-alpha) signaling pathway in the presence of an antagonist - cell viability counter screen (AID 1259386); also: series mostly up to about 92 µM; nearly all actives have a fitted effect of over 30% in size
# Procedure, shortened: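 VM7Luc4E2 cells (endogenous full-length ER-alpha, 4×ERE-luciferase) were held 5 days in phenol red-free medium with 10% charcoal-stripped FBS, plated, then given 10.0nM ICI-182,780 and compounds at 15 concentrations for 22hr at 37C; viability read by CellTiter-Fluor fluorescence.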
# [16] = biological target: Progesterone receptor (Homo sapiens) (UniProt P06401); assay: qHTS assay to identify small molecule antagonists of the progesterone receptor (PR) signaling pathway (AID 1346795; active = well fitted inhibition curve with a large enough effect in the signal ratio in the repeat runs, not every such curve was filed as active; the % refers to the signal ratio; also: potency is read from the fitted curve at half-maximal effect)
# Sequence of Progesterone receptor (Homo sapiens) (P06401 whole entry, looked up): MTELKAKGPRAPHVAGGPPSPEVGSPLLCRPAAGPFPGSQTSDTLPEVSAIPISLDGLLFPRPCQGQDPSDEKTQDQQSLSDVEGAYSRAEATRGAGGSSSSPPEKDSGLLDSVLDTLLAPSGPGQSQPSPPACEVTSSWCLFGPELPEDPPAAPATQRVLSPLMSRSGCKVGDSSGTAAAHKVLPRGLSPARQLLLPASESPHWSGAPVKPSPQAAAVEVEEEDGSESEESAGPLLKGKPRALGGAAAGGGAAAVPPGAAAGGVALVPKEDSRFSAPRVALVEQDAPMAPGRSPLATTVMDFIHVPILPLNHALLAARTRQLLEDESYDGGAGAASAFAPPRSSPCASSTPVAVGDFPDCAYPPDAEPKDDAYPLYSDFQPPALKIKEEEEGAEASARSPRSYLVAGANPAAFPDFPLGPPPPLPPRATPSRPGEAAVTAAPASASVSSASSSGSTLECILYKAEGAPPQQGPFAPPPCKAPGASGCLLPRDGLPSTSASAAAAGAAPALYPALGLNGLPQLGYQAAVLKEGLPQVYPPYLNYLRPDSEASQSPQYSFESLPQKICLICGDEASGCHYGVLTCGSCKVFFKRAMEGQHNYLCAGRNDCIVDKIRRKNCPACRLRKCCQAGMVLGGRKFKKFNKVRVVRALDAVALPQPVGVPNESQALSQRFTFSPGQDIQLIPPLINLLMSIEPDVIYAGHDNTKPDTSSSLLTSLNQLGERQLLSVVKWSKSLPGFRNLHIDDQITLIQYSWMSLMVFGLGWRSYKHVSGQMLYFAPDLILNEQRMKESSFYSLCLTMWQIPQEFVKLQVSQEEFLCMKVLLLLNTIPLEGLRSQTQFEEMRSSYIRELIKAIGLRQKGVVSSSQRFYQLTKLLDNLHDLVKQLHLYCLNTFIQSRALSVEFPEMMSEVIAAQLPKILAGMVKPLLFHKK
# Procedure, shortened: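 Inhibition of R5020-induced (1 nM final) beta-lactamase reporter signal in PR-UAS-bla HEK293T cells was scored by FRET fluorescence after overnight (16 hr) compound treatment.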
# [17] = qHTS assay to identify small molecule antagonists of the estrogen receptor beta (ER-beta) signaling pathway - cell viability counter screen (AID 1259382);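 also: HEK293T cells carrying ER-beta-UAS-bla reporter stimulated with estradiol; series mostly up to about 92 µM; nearly all actives have a fitted effect of over 55% in size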
# Procedure, shortened: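 ER-beta-UAS-bla HEK293T cells (2,000/well, 2% charcoal-stripped FBS) were pre-incubated 6 hr at 37C, then given compound plus 1nM final 17-beta-estradiol for 16 hr. Viability was read in the same wells by CellTiter-Glo luminescence after 30 min at room temperature.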
# [18] = qHTS assay to identify small molecule agonists or antagonists of the thyroid stimulating hormone receptor (TSHR) signaling pathway - wild type cell line counter screen (AID 1259384; calls by dose curve)
# Procedure, shortened: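 Counter screen in untransfected Hek293: compounds (15-point titration, triplicate) plus phosphodiesterase inhibitor Ro20-1724 added after 18 h plating; 30 min RT. Intracellular cAMP via competitive d2/cryptate immunoassay, 1 h incubation.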
# [19] = biological target: Progesterone receptor (Homo sapiens) (UniProt P06401); assay: qHTS assay to identify small molecule agonists of the progesterone receptor (PR) signaling pathway (AID 1346784; calls by dose curve; also: nearly all actives have a fitted effect of over 30% in size)
# Procedure, shortened: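 Using charcoal-stripped serum (2%) to limit endogenous steroids, PR-UAS-bla HEK 293T cells received compounds for 16 hr at 37C after 6 hr plating; beta-lactamase FRET fluorescence was recorded following 2 hr substrate loading at room temperature.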
Structure (SMILES),Potency [1],outcome [2],Potency [3],outcome [4],Potency [5],Potency [6],outcome [7],Potency [8],Potency [9],outcome [10],outcome [11],Potency [12],Potency [13],Potency [14],outcome [15],Potency [16],Potency [17],outcome [18],outcome [19]
Nc1ccccc1C(=O)O,inactive,inactive,inactive,inactive,inactive,inactive,inactive,inactive,inactive,inactive,inactive,inactive,inactive,inactive,inactive,inactive,,,
CN(N=O)c1ccccc1,inactive,,inactive,inactive,inactive,inactive,inactive,inactive,inactive,inactive,inactive,inactive,inactive,inactive,inactive,inactive,inactive,inactive,inactive
CCOP(=S)(OCC)Oc1cnc2ccccc2n1,inactive,,inactive,inactive,inactive,inactive,inactive,27.3 µM (active),inactive,inactive,inactive,inactive,inactive,inactive,inactive,inactive,inactive,,
O=C1CCCN1,inactive,,inactive,inactive,inactive,inactive,inactive,inactive,,,inactive,inactive,inactive,inactive,inactive,inactive,,,inactive
CC(C)N1C(=O)c2ccccc2NS1(=O)=O,inactive,,inactive,inactive,inactive,inactive,inactive,inactive,,,inactive,inactive,inactive,inactive,inactive,inactive,inactive,,
O=NN1CCCC1,20.2 µM (active) and inactive,,inactive,inactive,inactive,inactive,inactive,inactive,inactive,inactive,inactive,20.2 µM (active) and inactive,inactive,inactive,inactive,inactive,,inactive,inactive
CCNc1nc(NC(C)(C)C)nc(SC)n1,inactive,,inactive,inactive,inactive,inactive,inactive,1.7 µM (active) and 6.11 µM (active),inactive,inactive,inactive,inactive,inactive,inactive,inactive,47.9 µM (active),,,inactive
O=c1[nH]c2ccccc2c(=O)o1,inactive,,inactive,inactive,inactive,inactive,inactive,inactive,,,inactive,inactive,inactive,inactive,inactive,inactive,inactive,inactive,inactive
CCCCCCCCCl,inactive,,inactive,inactive,inactive,inactive,inactive,inactive,inactive,inactive,inactive,inactive,inactive,,inactive,,inactive,,inactive
C=CC(N)=O,inactive,,inactive,inactive,inactive,inactive,inactive,inactive,,,inactive,inactive,inactive,inactive,inactive,,inactive,inactive,
CNC(=O)Oc1ccccc1OC(C)C,inactive,,inactive,inactive,inactive,inactive,inactive,inactive,inactive,inactive,inactive,inactive,inactive,inactive,inactive,inactive,,inactive,inactive
CC(C)OC(=O)Nc1ccccc1,inactive,,27.4 µM (active) and 24.3 µM (active),inactive,inactive,inactive,inactive,inactive,,,inactive,inactive,inactive,inactive,inactive,inactive,inactive,inactive,inactive
O=NN1CCCCCCC1,inactive,,inactive,inactive,inactive,inactive,inactive,inactive,,,inactive,inactive,inactive,inactive,inactive,inactive,inactive,inactive,inactive
Cc1cc(-c2cc(C)c(N)c(C)c2)cc(C)c1N,inactive,,inactive,inactive,inactive,inactive,inactive,2.74 µM (active) and 21.3 µM (active),,,inactive,,inactive,,inactive,,,inactive,inactive
CC(C)NC(=O)N1CC(=O)N(c2cc(Cl)cc(Cl)c2)C1=O,inactive,,inactive,inactive,48.6 µM (active) and inactive,54.5 µM (active) and inactive,inactive,10.9 µM (active),,,inactive,,inactive,inactive,inactive,,inactive,inactive,inactive
CCC[CH2][Sn]([Cl])([Cl])[Cl],inactive,,inactive,inactive,inactive,inactive,inactive,inactive,,,inactive,inactive,inactive,inactive,inactive,inactive,,inactive,inactive
CCOP(OCC)OCC,inactive,,inactive,inactive,inactive,inactive,inactive,inactive,,,inactive,inactive,inactive,,inactive,inactive,,,inactive
ClCc1cccnc1,inactive,,inactive,inactive,inactive,inactive,inactive,inactive,,,inactive,inactive,inactive,inactive,inactive,inactive,,,inactive
